Among all 310,000 compounds or so, about 1,200 (0.39%) were called active. No rule for the calls is given here. A selection follows. Results with a measured potency or affinity are listed apart.
What follows are compounds tested against Large T antigen (Simian virus 40) (UniProt P03070) (assay: TAg ATPase/helicase activity blockers – biochemical (AID 1903)). Conditions: SV40 large T antigen ATPase/helicase inhibition assay; at 20 µM; active compounds read high.
Sequence of Large T antigen (Simian virus 40) (P03070 whole entry, looked up): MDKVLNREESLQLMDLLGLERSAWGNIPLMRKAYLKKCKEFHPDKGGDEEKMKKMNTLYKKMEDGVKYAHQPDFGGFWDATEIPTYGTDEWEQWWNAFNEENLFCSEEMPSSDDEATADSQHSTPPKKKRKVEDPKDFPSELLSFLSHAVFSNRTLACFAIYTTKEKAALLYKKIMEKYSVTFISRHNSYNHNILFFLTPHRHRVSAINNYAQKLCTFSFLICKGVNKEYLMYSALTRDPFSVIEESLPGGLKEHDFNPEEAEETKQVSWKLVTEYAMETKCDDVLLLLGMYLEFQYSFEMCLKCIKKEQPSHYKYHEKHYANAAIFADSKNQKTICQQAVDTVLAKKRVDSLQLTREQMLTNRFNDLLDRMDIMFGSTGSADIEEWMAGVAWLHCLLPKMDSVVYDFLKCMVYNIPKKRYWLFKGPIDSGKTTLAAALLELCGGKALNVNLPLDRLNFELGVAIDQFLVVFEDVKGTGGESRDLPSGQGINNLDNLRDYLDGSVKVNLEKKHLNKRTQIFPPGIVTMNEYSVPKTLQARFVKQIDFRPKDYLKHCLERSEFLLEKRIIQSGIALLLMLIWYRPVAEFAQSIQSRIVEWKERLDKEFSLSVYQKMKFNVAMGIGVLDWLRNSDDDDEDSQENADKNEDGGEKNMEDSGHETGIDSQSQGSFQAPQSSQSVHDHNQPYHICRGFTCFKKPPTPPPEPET

inhibition, inactive:
Cc1cccc(NC(=O)c2ccc(NC(=O)CC3SC(N4CCCC4)=NC3=O)cc2)n1 (stereo unspecified) 12.5%
CC1CCCN(S(=O)(=O)c2ccc(CN3C(=O)c4cccnc4C3=O)cc2)C1 (stereo unspecified) 9.07%
O=C1NN(c2ccc(F)cc2)C(=O)/C1=C\C=C\c1ccco1 19.7%
CC(C)CN1C(=O)/C(=C/c2ccco2)NC1=S 19.9%
CCc1ccc(N2NC(=O)/C(=C/C=C/c3ccco3)C2=O)cc1 22.1%
CCN1C(=O)/C(=C\c2ccco2)C(C(=O)OC)=C1C 8.18%
CCCCn1c(N)c(N(CC)C(=O)/C=C/c2ccco2)c(=O)[nH]c1=O 5.15%
Cc1cccc(N=C2NC(=O)/C(=C/C=C/c3ccco3)S2)c1C 5.68%
Cc1csc2nc(CSc3nc4ccccc4o3)c(Br)n12 1.48%
Cc1c[n+]([O-])n(-c2ccc(C(=O)O)cc2)n1 2.23%
O=C(c1cc(=O)c2ccccc2o1)N1CCN(c2cccc(Cl)c2)CC1 8.8%
CC(=O)c1cccc(NS(=O)(=O)N2CCOCC2)c1 9.29%
O=C(CCCc1ccccc1)Nc1cccnc1Cl 10%
O=C(c1c(Cl)cccc1Cl)N1CCN(c2cccc3[nH]ccc23)CC1 23.6%
O=[N+]([O-])c1cccc(CN2CCN(c3cccc4[nH]ccc34)CC2)c1 27.1%
Cc1ccc(S(=O)(=O)N2CCC(C(=O)NNC(=O)c3ccc(F)cc3)CC2)cc1 7.95%
Cc1ccc(C)c(CSc2nnc(-c3ccccn3)n2N)c1 4.69%
CCSc1nnc2n(-c3ccc(OC)cc3)c(=O)c3c4c(sc3n12)CCCC4 2.78%
CSc1nnc2n(-c3ccccc3)c(=O)c3c4c(sc3n12)CCC4 3.42%
Cc1nnc2n(-c3ccccc3)c(=O)c3c4c(sc3n12)CCCC4 4.53%
COc1ccc(-n2c(=O)c3c4c(sc3n3c(=S)[nH]nc23)CCCC4)cc1 2.8%
Cc1cccc(-n2c(=O)c3c4c(sc3n3c(=S)[nH]nc23)CCC4)c1 34.1%
COc1ccccc1-n1c(=O)c2c3c(sc2n2c(=S)[nH]nc12)CCC3 30.3%
COc1ccccc1C1(O)C(=O)Nc2ccc(C)cc21 (stereo unspecified) 9.43%
CS(=O)(=O)N1CCN(c2ncnc3c2cnn3-c2ccccc2)CC1 1.55%
CC1=CC(=C(C#N)C#N)C=C(C)N1CCN1CCN(C(=O)Nc2ccc(Cl)c(Cl)c2)CC1 3.99%

Reference: PubChem BioAssay AID1903 (Southern Research Specialized Biocontainment Screening …, 2009)
